FBW7 act – FBW7 E3 ligase activators, primary screen, biochemical, AlphaScreen, human. normalized activity (activation), % at 26.1 µM. AlphaScreen FBW7–phospho-cyclin E peptide binding, activator screen. F-box/WD repeat-containing protein 7 (Homo sapiens), Q969H0. 650,000 tested, 0.13% active; in the data active = normalized activity above about 1.9%;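 also: purified mutant Fbw7 with reduced substrate affinity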
MITF inh – MITF inhibitors, primary screen, biochemical, AlphaScreen, human; AID 1259374, 2018; 650,000 tested, 0.91% active; inhibition, % at 2.6 µM; Microphthalmia-associated transcription factor (Homo sapiens), O75030; AlphaScreen MITF homodimerization, bead proximity signal; in the data active = inhibition above about 50%;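 also: 0% = vehicle wells with protein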
Target sequence (O75030 whole entry, looked up): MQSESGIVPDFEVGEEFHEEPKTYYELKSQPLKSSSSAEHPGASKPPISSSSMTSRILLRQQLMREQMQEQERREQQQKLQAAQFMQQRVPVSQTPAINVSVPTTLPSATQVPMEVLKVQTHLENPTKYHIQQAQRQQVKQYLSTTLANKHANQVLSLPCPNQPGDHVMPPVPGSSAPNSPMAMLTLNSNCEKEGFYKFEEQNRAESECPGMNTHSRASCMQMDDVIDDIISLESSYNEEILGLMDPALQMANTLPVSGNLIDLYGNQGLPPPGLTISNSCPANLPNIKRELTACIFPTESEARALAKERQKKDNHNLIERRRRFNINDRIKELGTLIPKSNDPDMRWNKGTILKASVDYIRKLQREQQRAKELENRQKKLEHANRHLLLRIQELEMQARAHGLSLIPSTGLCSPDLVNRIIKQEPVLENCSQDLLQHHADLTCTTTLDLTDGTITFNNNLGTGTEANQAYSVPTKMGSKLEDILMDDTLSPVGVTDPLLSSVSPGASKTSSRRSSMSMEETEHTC
GPR151 ag – activators of human GPR151, primary screen, cell-based, PathHunter beta-arrestin, luminescence; G-protein coupled receptor 151 (Homo sapiens), Q8TDV0; PathHunter beta-arrestin GPR151 cells; activation, % at 11.2 µM; 650,000 tested, 1% active; in the data active = activation above about 4.9%;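 also: 0% = median of compound wells and 100% = cells with positive control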
TEAD-YAP block – TEAD-YAP interaction inhibition, primary screen, TEAD-YAP interaction inhibitor project, luminescence, HEK-TIYL cells; TEAD-Gal4/YAP UAS-luciferase luminescence; 640,000 tested, 1.4% active; inhibition, % at 9.12 µM; in the data active = inhibition above about 32%;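 also: 0% = median of test compound wells and 100% = reference inhibitor wells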
GPR151 conf act – GPR151 activators, triplicate retest, confirmation, cell-based, PathHunter beta-arrestin, luminescence; GPR151 PathHunter beta-arrestin cells, 90 min; % of EA-reagent control over plate median; 6,700 tested, under 10 active; shares compounds with GPR151 ag; AID 1508609, 2020; activation, % at 11.2 µM;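 active = mean percent activation across replicates above the confirmation screen cutoff of 4.91%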
GPR119 ag – GPR119 activators in beta-arrestin cells, counter-screen for GPR151 activator project, cell-based, PathHunter beta-arrestin, luminescence, triplicate; 90 min; 0 = compound-well median, 100 = enzyme-acceptor control; activation, % at 11.2 µM; shares compounds with GPR151 ag; 6,700 tested, 0.3% active;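 active = mean percent activation in the counterscreen above 29.09%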;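 also: counterscreen on off-target GPR119 to flag nonselective hits from the GPR151 activator screen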
Active calls of the source: *; · = no result given. Most compounds without a hit are left out; they make up all but 3.4% or so of the library.

SMILES	FBW7 act	MITF inh	GPR151 ag	TEAD-YAP block	GPR151 conf act	GPR119 ag
COc1cc(C=O)ccc1Oc1nc2ccccc2n2cnnc12	0	9	5.8*	1	1	15
COc1ccccc1CNC(=O)CCN1C(=O)c2ccccc2S1(=O)=O	0	8	0	-4	·	·
O=[N+]([O-])c1cccc(CN2CCN(C3CCN(Cc4ccccc4)CC3)CC2)c1	0	46	1	4	·	·
CC(C)N1C(=O)C(O)(CC(=O)c2ccc3ccccc3c2)c2ccccc21 (stereo unspecified)	0	6	6.2*	2	-1	-9
CCN(CC)C(=O)N1CCN(S(=O)(=O)c2cccc([N+](=O)[O-])c2)CC1	0	2	1	1	·	·
Cc1ccccc1NC(=O)CN1CCN(Cc2ccccc2)CC1	0	12	0	-2	·	·
Fc1ccccc1/C=N\Nc1nc2ccccc2o1	1	21	11*	-48	-1	-12
CC(=O)c1cccc(-c2cnn3c(NCCc4ccccn4)ccnc23)c1	0	11	0	-37	·	·
CCOc1ccccc1N(C)C(=O)c1nn(-c2cc(OC)cc(OC)c2)c(=O)c2ccccc12	0	9	6.6*	-1	0	-6
CCCCNC(=O)C1CCCN1S(=O)(=O)c1cccc2nsnc12 (stereo unspecified)	1	9	0	-5	·	·
Nc1cccc(-c2cccc(C(=O)NC3CCN(Cc4ccccc4)CC3)n2)c1	0	15	5.3*	-2	1	-5
Cc1ccc(F)cc1NC(=O)N[C@H]1C[C@H]2C(=O)N[C@H](C)C(=O)N2C1	0	-2	0	-1	·	·
COCCNC(=O)c1ccc(CN2CCC(Cc3ccccc3)CC2)cc1	0	-16	5.0*	11	0	1
COc1ccc(-c2cc(C(=O)Nc3cnn(Cc4ccc(F)cc4)c3)no2)cc1OC	0	-3	9.9*	6	0	-4
CCOc1ccc(C(=O)N2CCCCC2C)cc1 (stereo unspecified)	1	13	0	2	·	·
CC(C)CCn1c(=O)c2sccc2n2c(CCCC(=O)O)nnc12	0	14	5.2*	1	0	-2
O=C(CN1CCN(CC(=O)Nc2ccccc2F)CC1)Nc1cccc(F)c1	1	13	6.2*	10	1	3
COc1ccc2c(c1)C[C@@H](C(=O)Nc1ccc(-c3cn[nH]c3)cc1O[C@H]1CCN(C)C1)CO2	0	-4	1	8	·	·
CCOC(=O)C(NC(=O)/C(=C/c1ccccc1F)NC(=O)c1ccccc1)C(C)O (stereo unspecified)	0	8	0	-3	·	·
CCCCOC(=O)c1cccc(NC(=S)NC(=O)c2cc(OC)c(OC)c(OC)c2)c1	0	6	5.1*	-8	0	0
CN(Cc1ccn[nH]1)C(=O)c1cccc(OC2CCN(C(=O)C3CC3)CC2)c1	0	5	4.9*	2	-1	-22
O=C(NCc1nc(-c2ccccc2)no1)c1cc(Br)ccc1Cl	0	3	5.3*	7	1	1
CCn1c(Sc2ccc(C=O)cc2[N+](=O)[O-])nnc1-c1ccco1	0	4	-1	1	·	·
Cc1cc(C)cc(NC(=O)C2CCCN(S(=O)(=O)c3c(C)noc3C)C2)c1 (stereo unspecified)	0	-5	0	5	·	·
CC(C)CC(=O)NC(c1ccc2c(c1)OCO2)c1c(O)ccc2ccccc12 (stereo unspecified)	0	5	5.2*	1	0	3
SMILES	FBW7 act	MITF inh	GPR151 ag	TEAD-YAP block	GPR151 conf act	GPR119 ag
N#C/C(=C/c1ccc(N2CCOCC2)c([N+](=O)[O-])c1)c1nc2ccccc2[nH]1	0	-25	5.2*	-19	-2	-6
COc1cc(OC)cc(C(=O)N2CCN(Cc3cc(OC)c(OC)c(OC)c3)CC2)c1	0	29	-1	5	·	·
CCc1ccc(NC(=O)CCc2ccc(CC)o2)cc1	0	1	8.5*	-14	0	-4
CN1CC[C@H](Oc2ccc(C(=O)Nc3ccc4[nH]ncc4c3)cn2)C1	0	6	1	16	·	·
O=C(NCC1CCCN(Cc2ccoc2)C1)c1ccc(-c2ccccc2)cc1 (stereo unspecified)	0	12	1	3	·	·
O=C1NC(c2ccc(Cl)cc2Cl)Oc2ccccc21 (stereo unspecified)	0	12	8.9*	3	2	-1
CCCOC(=O)c1ccc(NC(=O)C(C)(C)CC)cc1	0	12	0	-58	·	·
N#CC(C#N)=NNc1ccccc1C(=O)O	0	6	0	10	·	·
COc1ccc(C(C)=O)cc1CSc1nc2ccccc2c(=O)n1CCc1ccc(OC)c(OC)c1	0	-9	6.9*	-5	0	6
O=C(O)CC(NC(=O)C12CC3CC(CC(C3)C1)C2)c1cccc([N+](=O)[O-])c1 (stereo unspecified)	0	-4	6.0*	-13	0	0
CCCCC(=Nc1ccc(N)cc1)C1=C(O)CC(C)(C)CC1=O	0	4	-2	-6	·	·
CCS(=O)(=O)N1CCC(C(=O)O)(c2ccccc2)CC1	0	5	1	3	·	·
C=CCNc1nc(Cl)nc(NCCC2=CCCCC2)n1	0	0	5.1*	-5	-1	-12
CCOC(=O)c1c(NC(=O)c2cccs2)sc(C(=O)Nc2ccccc2OC)c1C	0	3	0	-2	·	·
COc1ccc(CNc2ccc3ncc(-c4ccc(OC)cc4)n3n2)cc1	0	-14	5.5*	22	0	-2
Cc1cccn2c(CN3CCCCC3CCn3cccn3)c(C(=O)N3CCOCC3)nc12 (stereo unspecified)	0	-13	7.8*	1	0	4
Nc1ccc(-c2ccc(N)cc2C(F)(F)F)c(C(F)(F)F)c1	0	0	5.6*	3	0	-10
CCN1CCN(c2nc3c(c(=O)n(C)c(=O)n3C)n2CCSc2ncccn2)CC1	0	-3	8.0*	2	0	4
COc1cc(Br)cc(CN2CCN(C=O)CC2)c1O	0	-18	7.3*	4	1	2
COc1cc2cc3c(N)c(C(=O)NCc4ccco4)sc3nc2cc1OC	0	25	-1	-67	·	·
CCOC(=O)CSc1nc2c(c(=O)n1-c1cccc(OC)c1)C1(CCCCC1)Cc1ccccc1-2	0	-20	1	-9	·	·
CC1CCCN(C(=O)C2CCN(Cc3cccc4ccccc34)CC2)C1 (stereo unspecified)	1	28	-2	14	·	·
Cc1cccc(N2CCN(C(=O)CSc3ccsc3[N+](=O)[O-])CC2C)c1 (stereo unspecified)	0	-1	3	10	·	·

Bioassay records deposited in PubChem BioAssay by The Scripps Research Institute Molecular Screening Center.
